# Assay outcomes from PubChem.
# The list is not random: actives were taken first. Their share in the collection is about 2.3%.
# FBPA coupling cs = qHTS Assay for Inhibitors of Fructose-1,6-bisphosphate Aldolase from Giardia Lamblia: Coupling assay counterscreen; actives 0.67% (n = 290,000); activity change, negative = inhibition, % at 58.2 µM, hits read low; coupling enzyme system counterscreen, AmpLite Red fluorescence; AID 2472, 2010; in the data active = activity change below about -30%
#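 First, compound is pin-transferred into glyceraldehyde-3-phosphate coupling-enzyme reagent at 57.5 uM final and held 10 min at RT. Next, substrate, coupling system and AmpLite Red are added. After 20 min RT, fluorescence (525/598 nm) is read.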
# Tau FP inhib = qHTS for Inhibitors of Tau Fibril Formation, Fluorescence Polarization. Microtubule-associated protein tau (Homo sapiens), P10636. actives 0.39% (n = 280,000). AID 1468, 2008. K18 P301L tau heparin fibrillization, Alexa594 FP, 6 h. Potency, µM (series often up to 57.7 µM), for the others: top-dose activity, negative = inhibition, usual class: inhibitors; also: potency is read from the fitted curve at half-maximal effect; nearly all actives have a fitted effect of over 55% in size
#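 K18 P301L tau (15 uM unlabeled/0.24 uM Alexa 594-labeled, final) + compound + heparin 20 uM final; 100 mM NaOAc pH 7; 6 hr 37 C; ThT 30 uM final added, 1 hr RT; FP ex 555/em 632 nm.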
# Tau ThT inhib = qHTS for Inhibitors of Tau Fibril Formation, Thioflavin T Binding | Microtubule-associated protein tau (Homo sapiens), P10636 | Potency, µM (doses to about 57.4 µM), inactives show at the top dose activity, negative = inhibition, usual class: inhibitors | actives 2.1% (n = 270,000) | recombinant tau K18 P301L, heparin-induced fibrillization, ThT fluorescence; also: potency is read from the fitted curve at half-maximal effect; nearly all actives have a fitted effect of over 55% in size
#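 Tau K18 P301L fragment (15 uM unlabeled plus 0.24 uM Alexa 594-labeled) in 100 mM sodium acetate pH 7 with compound, fibrillization induced by 20 uM heparin for 6 hr at 37 C. Thioflavin T (30 uM) added, fluorescence read after 1 hr (ex 450, em 510 nm).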
# Tau fluor counter = Counterscreen qHTS for Inhibitors of Tau Fibril Formation, Fluorescence Polarization | tau K18 P301L Alexa594 fluorescence, heparin fibrillization | Potency, µM (top dose mostly 57.7 µM), without a hit: at the top dose activity change, negative = decrease | actives 0.93% (n = 280,000); also: potency is read from the fitted curve at half-maximal effect; nearly all actives have a fitted effect of over 55% in size
#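 Human tau K18 P301L (15 uM unlabeled, 0.24 uM Alexa 594-labeled) in 100 mM sodium acetate pH 7 with 20 uM heparin, 6 hr at 37 C. ThT 30 uM added, 1 hr ambient; Alexa 594 FP and total fluorescence read at 555/632 nm.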
# USP1 inh = Inhibitors of USP1/UAF1: Primary Screen | actives 0.23% (n = 390,000) | Potency, µM (series often up to 57.1 µM), without a hit: at the highest dose activity change, negative = inhibition, hits mostly inhibitors | Ubiquitin carboxyl-terminal hydrolase 1 (Homo sapiens), O94782 | recombinant USP1/UAF1, Ub-Rhodamine cleavage fluorescence | AID 743255, 2014; also: potency is read from the fitted curve at half-maximal effect; nearly all actives have a fitted effect of over 60% in size
# Target sequence (O94782 whole entry, looked up): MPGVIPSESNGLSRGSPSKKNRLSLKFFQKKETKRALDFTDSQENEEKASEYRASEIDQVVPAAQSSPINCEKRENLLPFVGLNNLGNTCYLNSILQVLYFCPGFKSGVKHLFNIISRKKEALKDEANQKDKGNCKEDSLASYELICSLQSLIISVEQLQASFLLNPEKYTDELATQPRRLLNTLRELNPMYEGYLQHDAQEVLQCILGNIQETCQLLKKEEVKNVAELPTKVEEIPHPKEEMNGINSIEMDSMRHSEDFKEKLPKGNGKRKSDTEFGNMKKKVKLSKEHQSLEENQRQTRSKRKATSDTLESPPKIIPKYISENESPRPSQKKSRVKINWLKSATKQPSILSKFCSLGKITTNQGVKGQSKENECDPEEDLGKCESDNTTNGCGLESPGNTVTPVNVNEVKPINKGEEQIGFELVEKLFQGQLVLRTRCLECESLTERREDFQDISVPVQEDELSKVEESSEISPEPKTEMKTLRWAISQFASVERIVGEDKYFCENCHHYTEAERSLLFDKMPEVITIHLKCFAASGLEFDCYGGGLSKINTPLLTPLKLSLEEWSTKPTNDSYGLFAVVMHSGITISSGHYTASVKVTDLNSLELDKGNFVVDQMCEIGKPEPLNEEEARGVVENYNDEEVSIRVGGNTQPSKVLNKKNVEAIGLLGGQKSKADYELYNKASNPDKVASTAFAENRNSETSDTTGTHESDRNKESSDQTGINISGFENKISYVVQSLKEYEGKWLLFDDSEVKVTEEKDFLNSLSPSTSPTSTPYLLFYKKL
#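 In this screen, compounds sit with the deubiquitinase complex (1nM) for 15 min at room temperature before Ub-Rho is added at 150nM final. Fluorescence rise is then followed for 6 reads every 60 seconds.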
# Starred values were filed as active, the others as inactive; ? = inconclusive; . = no result shown; [ ] = another dose, or the depositor's remark. Unless noted, calls follow the shape of the dose curve; as a rule, active = well fitted curve in the direction sought with a large enough effect; inconclusive = small, poorly fitted or top-dose-only effect, or another doubt; inactive = no such curve, though single readings can be large; an effect the other way counts as inactive or inconclusive. % is scaled to controls: 0 for no effect and ±100 for the full control effect.
SMILES,FBPA coupling cs,Tau FP inhib,Tau ThT inhib,Tau fluor counter,USP1 inh
COc1ccc(Nc2c3c(nc4ccc(NC(=O)c5ccc(F)cc5)cc24)CCCC3)cc1OC,.,8.3%,15.8µM*,?,-18.3%
C=CCNC(=O)CN(c1cc(Cl)ccc1OC)S(=O)(=O)c1ccc(C)c([N+](=O)[O-])c1,2.8,-5.5%,-5.9%,-13.8%,-24.4%
CCCCNC1=CC(=O)C(=O)c2ccccc21,0.3,-5.0%[2.34 µM],1.4%,2.5%[2.34 µM],25.1µM*
CN(C)c1ccc(C(=S)N2CCCCCC2)cc1,-1.9,?,25.1µM*,?,-1.2%
O=C(O)c1ccc(N/N=C/C2=Cc3ccccc3OC2)cc1,14.0,3.1%,3.98µM*,12.6µM*[quencher],-16.5%
Cn1cccc1/C=C1\SC(=S)N(NC(=O)c2ccccc2Cl)C1=O,0.6,5.5%,11.2µM*,-26.1%,19.8%
CC(=O)Nc1cc([N+](=O)[O-])ccc1N1CCOCC1,-0.3,7.0%,-5.5%,-2.3%,6.0%
O=C(NCc1ccc2[nH]c3c(c2c1)CCCC3)N1CCOCC1,-53.1*,-9.8%,?,-14.4%,.
CCCCCN1C(C(=O)c2ccccc2)=C(NC(=O)c2ccc(OC)cc2)c2ccccc2S1(=O)=O,.,-9.0%,-7.1%,-28.8%,-11.6%
O=C(CNC(=O)c1ccccc1)N/N=C/C=C/c1ccccc1,-0.5,.,.,.,-19.7%
Cc1cc(C)c(S(=O)(=O)c2ccccc2C(=O)O)c(C)c1,8.1,4.5%,-4.9%,0.4%,-13.7%
O=C1C=CC(=O)N1Cc1ccccn1,.,.,.,.,-3.5%
CCc1ccc(C2=C(C)C(N3CCC(C(=O)NCCc4ccco4)CC3)=NS2(=O)=O)cc1,.,0.5%,-10.7%,3.2%,-18.1%
Cc1ccc2cc(C3C(C#N)=C(N)Oc4c3ccc3cccnc43)c(=O)[nH]c2c1 (centres undefined),-39.1*,?,?,-27.2%,-16.0%
COCCNC(=O)C(=O)NCC(c1cccnc1)N1CCN(c2ccccc2)CC1 (centres undefined),.,-9.1%,-9.7%,-15.7%,-13.3%
CC[C@H]1C(c2cccc(Cl)c2)=NN(c2ccccc2)[C@@H]1CO,-6.3,11.3%[81.3 µM],?,14.1µM*[quencher],.
Nc1ccc2oc(CCc3ccccc3)nc2c1,-34.7*,2.6%,?,-12.9%,-18.8%
Cc1nnc(N/N=C/c2ccco2)n1N,-41.9*,?,?,-17.2%,-17.3%
COCCCNC(=O)CSc1nc2c(sc3ccccc32)c(=O)n1CCCC(=O)NCCOC,.,-2.6%,-2.2%,-10.4%,15.4%
CC(Oc1ccc(Br)cc1)C(=O)N(Cc1ccccc1)c1c(N)n(Cc2ccccc2)c(=O)[nH]c1=O (centres undefined),.,.,.,.,3.0%
COc1ccc(C(=O)OCC(=O)NCCN2C(=O)CSC2=O)cc1[N+](=O)[O-],.,.,.,.,-10.8%
CC(=O)OCC(=O)Nc1ccc(N=Nc2ccccc2)cc1,-1.2,3.4%,8.91µM*,-21.6%,-19.5%
Nn1cnc2c(c1=O)C1(CCCCC1)Cc1ccccc1-2,-0.8,6.1%,-4.3%,-12.5%,-0.9%
COc1ccccc1CNCCSc1nnnn1C,.,-0.2%,-7.6%,-8.1%,-7.4%
COC(=O)C1=C(C(=O)OC)C(c2ccccc2O)c2sc(=O)[nH]c2S1 (centres undefined),-10.7,3.1%,25.1µM*,-20.2%,-11.8%
SMILES,FBPA coupling cs,Tau FP inhib,Tau ThT inhib,Tau fluor counter,USP1 inh
O=C(Nc1cccn(Cc2c(F)cccc2Cl)c1=O)NC1CCCCC1,-35.2*,1.4%,-14.6%,-15.9%,-1.3%
Cc1ccc(N=Cc2nc(/C=C/c3cccc([N+](=O)[O-])c3)oc2O)cc1,-0.5,12.0%,1.41µM*,-15.7%,-22.0%
COc1cc(N/N=C(\C)c2ccc(N)cc2)nc(-c2ccccc2)n1,-2.8,3.4%,15.8µM*,14.1µM*[quencher],?
Cc1ccccc1NCC(=O)N=Nc1c(O)[nH]c2ccc([N+](=O)[O-])cc12,-4.1,6.3%,?,17.8µM*[quencher],-7.7%
CC1(C(=O)N/N=C/c2ccccc2)CC1(Cl)Cl (centres undefined),-5.2,.,.,.,-2.1%
O=C1c2ccccc2C(=O)c2[nH]c(=O)[nH]c21,-19.7,.,.,.,28.2µM*
COc1cccc(/C=C2/NC(=O)N(CC(=O)Nc3ccc(C)cc3)C2=O)c1OCc1cccc(C(=O)O)c1,6.3,.,.,.,25.1µM*
COc1ccc(/C=N/Nc2cc(N3CCCC3)nc(N3CCCC3)n2)cc1,-40.4*,-3.5%,?,?,?
Cc1ccc(N2CCN(C(=O)c3cccn4c(=O)c5ccc(Cl)cc5nc34)CC2C)cc1 (centres undefined),.,-4.5%,-2.8%,-15.9%,?
Cc1ccc(Sc2ccc(/C=C3/C(=O)NN(c4ccccc4)C3=O)o2)cc1,2.2,-13.0%,12.6µM*,?,-15.8%
Nc1cc(-c2ccc(Br)cc2)[nH]n1,-1.4,7.3%,3.8%,-0.7%,-9.2%
CC(/C=C1\SC(=S)N(CCC(=O)Nc2cccc(C(=O)O)c2)C1=O)=C\c1ccccc1,1.1,.,.,.,-20.8%
O=C(CSc1nnc(-c2ccccc2)o1)c1nnc(-c2ccccc2)o1,-1.2,?,15.8µM*,?,?
O=[N+]([O-])c1c(NCCCO)cc(Sc2ccc(Cl)cc2)c2nonc12,-27.6,?,12.6µM*,?,-16.1%
COC(=O)C(N)Cc1ccc(O)c(O)c1 (centres undefined),-7.2,0.9%,?,-13.4%,-0.3%
O=C(O)CSc1cc(NS(=O)(=O)c2ccc(Cl)cc2)c2ccccc2c1O,-52.5*,.,.,.,25.1µM*
O=C1NC(=S)CN1c1ccccc1,-1.2,?,31.6µM*,-19.3%,-2.2%
COc1ccc2[nH]c(=O)c(CN(Cc3ccc(C)cc3)Cc3nnnn3CC3CCCO3)cc2c1 (centres undefined),-47.2*,-7.2%,-14.8%,-8.5%,-6.4%
Cc1cccc(N(CC(O)Cn2c3ccccc3c3ccccc32)S(=O)(=O)c2ccc(F)cc2)c1 (centres undefined),.,?,-5.1%,?,-12.9%
COc1ncc2nc(-c3ccccc3)c(=O)n(-c3ccccc3)c2n1,2.8,.,.,.,.
O=c1[nH]c2c(s1)C(c1ccco1)C1C3CCC(C3)C1S2 (centres undefined),-44.1*,-5.6%,?,-19.2%,-16.5%
CCOC(=O)C1CCN(C(=O)CCc2nc3sc4c(c3c(=O)[nH]2)CCCC4)CC1,.,.,.,.,-16.9%
CCOC(=O)c1c(N)sc2c1CCCC2,-0.5,?,?,-17.5%,-18.9%
